62 compounds from PubChem BioAssay AID641 (Vanderbilt High Throughput Screening Facility, 2007) can be followed below.

The structures appear in SMILES notation. The whole screen tested about 58,000 compounds, of which about 3,400 (5.9%) were called active.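 The calls were made as follows: active = luminescence count or its row- and column-corrected plate score outside the 99.7% band of the plate's sample wells, on either side; inactive = the rest.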 For the sample, actives were picked, then their nearest neighbours and some compounds at random.

The target in this test is D(1A) dopamine receptor (Homo sapiens) (UniProt P21728). The experiment in a line: D1 CRE-luciferase signal change, two-sided – cell-based, HEK293 D1, dopamine EC30, D1 allosteric modulator project, primary screen (AID 641). As to conditions: dopamine EC30 potentiation, at 10 µM, actives deviate in either direction.
D(1A) dopamine receptor (Homo sapiens), sequence (P21728 whole entry, looked up): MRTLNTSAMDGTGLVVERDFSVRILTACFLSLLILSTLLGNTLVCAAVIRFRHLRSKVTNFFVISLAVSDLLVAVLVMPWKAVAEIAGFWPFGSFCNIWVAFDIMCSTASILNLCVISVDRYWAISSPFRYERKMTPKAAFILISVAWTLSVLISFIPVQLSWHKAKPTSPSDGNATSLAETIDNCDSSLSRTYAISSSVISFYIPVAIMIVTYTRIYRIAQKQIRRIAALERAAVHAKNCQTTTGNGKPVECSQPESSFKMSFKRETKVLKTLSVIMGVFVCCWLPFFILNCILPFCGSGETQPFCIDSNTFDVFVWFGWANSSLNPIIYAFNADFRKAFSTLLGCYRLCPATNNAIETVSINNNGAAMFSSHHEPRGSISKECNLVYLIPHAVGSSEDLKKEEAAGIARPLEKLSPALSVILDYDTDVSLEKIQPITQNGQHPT
As to `Cc1noc(NS(=O)(=O)c2ccc(NC(=O)C34CCC(CC3)C4)cc2)c1C`, the B-score is -0.488 (inactive).
For `O=C(COC(=O)c1ccc(Oc2ccccc2)cc1)Nc1nnc(-c2ccccc2)o1`, the B-score is -1.16 (inactive).
Consider `Cc1cc(C(F)(F)F)nn1CC(=O)N1CCCC1`, for which the B-score is 0.971 (inactive).
With `CN(Cc1ccccc1)c1nc2c(c(=O)[nH]c(=O)n2C)n1CCSc1nc2ccccc2[nH]1`, the B-score was 1.93 (inactive).
Take `COc1ccc(C2CC(=O)C=C(NCC3CCCO3)C2)cc1` (configuration not stated): the B-score was 0.013 (inactive).
With `COc1ccc(CCNC(=O)CSc2nc(C)nc3c2oc2ccccc23)cc1OC`, the B-score was 1.41 (inactive).
As to `COC(=O)c1ccc(NC(=O)c2ccco2)cc1`, the B-score is -1.96 (inactive).
As for `O=C(CN1CCOCC1)Nc1c2c(nc3c1CCC3)CCC2`, the figure is 2.06 (inactive); as for `COc1cc(NC(=O)N2CCOCC2)cc(OC)c1`, 4.92 (active); as for `Cc1cc(C)c(S(=O)(=O)NCCCN2CCOCC2)cc1Br`, 0.0527 (inactive).
As for `COc1ccccc1CNC(=O)C1CCCN(S(=O)(=O)c2cccc3cccnc23)C1` (configuration not stated), the B-score is -0.155 (inactive).
Turning to `CCOCC(=O)Nc1sc2c(c1C(=O)OCC)CCCC2`, the B-score is -0.0785 (inactive).
As for `CCOC(=O)CN1C(=O)C(O)(CC(=O)c2ccccn2)c2ccccc21` (configuration not stated), the figure is -0.341 (inactive); as for `O=C(O)CSCc1nc2ccccc2s1`, -0.539 (inactive); as for `O=C(CSc1nnc2ccccn12)c1ccccc1`, -0.291 (inactive).
Consider `COc1ccc(-c2nc(-c3ccccc3)no2)c(OC)c1`, for which the B-score was -4.54 (active).
Turning to `CCC1CCCCN1C(=O)Nc1cccc(NC(=O)N2CCCCC2CC)c1` (configuration not stated), the B-score is 0.11 (inactive).
Take `CCOC(=O)C1CCN(C(=O)Nc2ccc(Cl)cc2)CC1`: the B-score was -0.339 (inactive).
As to `COc1ccc(OC)c(-n2cc3c(=O)n(C)c(=O)n(C)c3c2)c1`, the B-score was 1.9 (inactive).
For `CCC1C(C#N)=C(SC)NC2=C1C(=O)CC(C)(C)C2` (configuration not stated) the value was -0.282 (inactive); for `CN1CCN(Cc2c(O)ccc3c2oc(=O)c2ccccc23)CC1`, -0.323 (inactive).
In the case of `CCOC(=O)c1cnc(-n2nc(C)cc2C)nc1Nc1cccc(C(C)=O)c1`, the B-score was 0.96 (inactive).
For the compound `COC(=O)[C@H](C(C)C)n1c(C)c(C(C)=O)c(C(C)=O)c1C`, the B-score is 4.12 (active).
`O=C(CCn1c(=O)[nH]c2ccccc2c1=O)NCCCN1CCN(c2cccc(Cl)c2)CC1`: the B-score is -1.82 (inactive).
For the compound `CCOC(=O)c1sc(NC(=O)C(CC)Sc2nccn2C)nc1C` (configuration not stated), the B-score was 0.947 (inactive).
With `Cc1nc(N2CCN(c3ncccn3)CC2)c2oc3ccccc3c2n1`, the B-score is 3.11 (inactive).
With `O=C(CN1CCOCC1)Nc1c(-c2ccccc2)c2cc(Br)ccc2[nH]c1=O`, the B-score is 2.41 (inactive).
In the case of `COc1cccc(C2/C(=C(/O)c3ccc(F)cc3)C(=O)C(=O)N2CCN(C)C)c1` (configuration not stated), the B-score was -0.0254 (inactive).
Consider `COc1cc2cc(CN(CCN3CCCC3)C(=O)Nc3ccccc3Cl)c(=O)[nH]c2cc1OC`, for which the B-score is -0.557 (inactive).
As for `COc1ccc(NC(=O)C2CCCN(S(=O)(=O)c3cccc4cccnc34)C2)cc1OC` (configuration not stated), the B-score is 11.5 (active).
For `CCOC(=O)C1=C(C)NC(=O)N(C(C)=O)C1c1ccc(Cl)cc1` (configuration not stated), the B-score is -0.258 (inactive).
On to `Cc1noc(C)c1S(=O)(=O)N1CCCC(C(=O)Nc2nccs2)C1` (configuration not stated), for which the B-score was -0.254 (inactive).
Consider `O=C(CN1C(=O)c2ccccc2S1(=O)=O)N1CCc2ccccc21`, for which the B-score is -3.68 (active).
Regarding `CCOC(=O)C1=C(O)CSC1=Nc1cccc(Cl)c1`, the B-score was 7.94 (active).
For `N#Cc1nc(COc2ccc(-c3ccccc3)cc2)oc1NCc1cccnc1`, the B-score was -1.5 (inactive).
With `CC(C)NS(=O)(=O)c1ccc(NC(=O)c2cccnc2)cc1`, the B-score is 1.41 (inactive).
Consider `CCC(=O)c1cc2c(cc1NC(=O)c1cccs1)OCCO2`, for which the B-score is 1.41 (inactive).
For the compound `CCc1nc(C)cn1S(=O)(=O)c1cc(OC)c(C)cc1C`, the B-score was -0.851 (inactive).
As to `CCCN1Cc2cccc(C(=O)NCc3ccccc3)c2C1=O`, the B-score is 11.5 (active).
Consider `COC(=O)Nc1c(C)n(C)n(-c2ccccc2)c1=O`, for which the B-score was -1.4 (inactive).
For `CCn1cc(C(=O)NCC2COc3ccccc3O2)c2cc(OC)c(OC)cc2c1=O` (configuration not stated) the value was 5.22 (active); for `O=C(CSC1=NCCS1)Nc1nc(-c2ccccc2)cs1`, 2.09 (inactive).
In the case of `O=C(C1CCCO1)N(Cc1ccccc1)c1ccccc1` (configuration not stated), the B-score is 0.947 (inactive).
Consider `CC(=O)NCC(=O)N(C)C(C(=O)Nc1ccc2c(c1)OCCO2)c1ccccc1` (configuration not stated), for which the B-score is 1.86 (inactive).
As for `CC(NC(=O)CN1CCN(Cc2ccc(Cl)cc2)C1=O)c1ccc2c(c1)OCCO2` (configuration not stated), the B-score is -0.383 (inactive).
Take `COCCNC(=O)c1snc2ccc(Cl)cc12`: the B-score is 0.741 (inactive).
As for `N#CC1=C(N)OC2=C(C(=O)CCC2)C1C1CC=CCC1` (configuration not stated), the B-score is -0.19 (inactive).
As for `Nc1nnc(C2CCCC2)s1`, the B-score is -1.25 (inactive).
For `NC(=O)C1CC=CCC1C(=O)OCC(Cl)=C(Cl)Cl` (configuration not stated), the B-score was -0.419 (inactive).
As for `Cc1ccc(S(=O)(=O)N(C)CC(=O)N2CCc3ccccc32)cc1`, the B-score is 1.86 (inactive).
For the compound `c1ccc(COc2nsnc2N2CCOCC2)cc1`, the B-score is 5.03 (active).
Take `O=C(CSc1nc2ncccc2[nH]1)Nc1ccc2c(c1)OCCO2`: the B-score was 0.287 (inactive).
With `Cc1occc1C(=O)Nc1nnc(C2CCCCC2)s1`, the B-score was 0.299 (inactive).
For `CCOc1ccccc1NC(=O)C1CCC(CNc2c(N3CCOCC3)c(=O)c2=O)CC1` (configuration not stated) the value was -0.266 (inactive).
For `CCOC(=O)C1CCCN(C(=O)c2sc3nc(C)nc(N4CCOCC4)c3c2C)C1` (configuration not stated) the value was -3.4 (active).
As for `N#Cc1nc(N)nc(N(c2ccccc2)c2ccccc2)n1`, the B-score is 4.55 (active).
For `O=c1/c(=C/c2ccc(CNS(=O)(=O)c3ccccc3)o2)sc2n1CCN=2` the value was -0.139 (inactive).
For `CNC(=O)c1c(NC(=O)c2ccc(S(=O)(=O)N3CCOCC3)cc2)sc2c1CCC2` the value was 0.787 (inactive).
Consider `CCNc1nc(SCCOc2ccccc2)nc(N(C)C)n1`, for which the B-score is 1.16 (inactive).
In the case of `O=[n+]1c2c(n([O-])c3cc(Br)ccc31)CCC2`, the B-score was -0.651 (inactive).
As for `COc1ccc(-n2c(Cc3cccn3C)nnc2SCC(=O)Nc2cc(C)cc(C)c2)cc1`, the figure is 11.4 (active).
As for `CNC(=O)CSc1nnc(CCc2ccccc2)n1-c1ccccc1`, the figure is 0.762 (inactive).
